The list is not random: actives were taken first. Their share in the collection is about 3.2%.
Bst PK mod: alters activity of Bacillus stearothermophilus pyruvate kinase; purified pyruvate kinase, luminescence ATP production; ribose 5-phosphate activator present at AC10; Potency, µM; 51,000 compounds, 1.2% hits; AID 361; in the data active = potency below about 11 µM; inconclusive = mostly about 12 µM to 25 µM;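 the screen sought inhibitors and activators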
GBA mod: modulators of human glucocerebrosidase; Potency, µM; purified enzyme, resorufin glucoside fluorescence (screen aimed at inhibitors), 20 min; 48,000 compounds, 1.1% hits; in the data active = potency below about 15 µM; inconclusive = mostly about 16 µM to 33 µM;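 note: the screen sought inhibitors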
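Wild-type enzyme at 0.2 nM final in 50mM citric acid/KH2PO4, 10mM sodium taurocholate, 0.01% tween-20, pH 5.9, with resorufin beta-D-glucopyranoside at 30 uM final. Compounds titrated, 20 min at RT, red fluorescence read; AC50 from titration.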
Luciferase inh: inhibitors of firefly luciferase; P08659; purified firefly luciferase, luminescence, 8 min; Potency, µM (top dose mostly 57.1 µM), actives largely listed as inhibitors; 72,000 compounds, 2.2% hits; active = well fitted inhibition curve with a large enough effect; inconclusive = small, poorly fitted or top-dose-only effect; note: nearly all actives have a fitted effect of over 40% in size
Target sequence (P08659 whole entry, looked up): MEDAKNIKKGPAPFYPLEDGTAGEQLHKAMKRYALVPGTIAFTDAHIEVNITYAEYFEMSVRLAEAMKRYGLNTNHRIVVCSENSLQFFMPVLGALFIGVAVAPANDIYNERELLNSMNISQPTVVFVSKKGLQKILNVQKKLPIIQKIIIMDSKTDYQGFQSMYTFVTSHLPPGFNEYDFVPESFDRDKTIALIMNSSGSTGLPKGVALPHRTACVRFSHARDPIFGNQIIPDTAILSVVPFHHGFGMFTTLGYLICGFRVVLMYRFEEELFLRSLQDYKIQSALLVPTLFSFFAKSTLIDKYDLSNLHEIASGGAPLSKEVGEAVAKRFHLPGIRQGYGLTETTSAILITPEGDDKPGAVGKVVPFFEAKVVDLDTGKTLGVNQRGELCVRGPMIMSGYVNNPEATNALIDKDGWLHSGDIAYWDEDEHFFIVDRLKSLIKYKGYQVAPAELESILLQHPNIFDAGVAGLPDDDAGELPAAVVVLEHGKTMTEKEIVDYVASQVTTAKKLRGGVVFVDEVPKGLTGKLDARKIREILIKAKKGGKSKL
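Titration-based qHTS; buffer 50 mM imidazole pH 7.2, 50 mM KCl, 7 mM MgCl2, 10 uM ATP, 0.01% Tween 20, 0.05% BSA; luciferase/luciferin detector mix added after compound; 8 min, ambient; luminescence.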
Of the large screens only hits and unclear results are named; the others gave an inactive call.

O=C(OCc1nnc(-c2ccc(Cl)cc2)o1)c1ccncc1	none
CCCCOc1[nH]c2nc(-c3ccco3)n(Cc3ccco3)c(=N)c2c1C#N	Bst PK mod 10.9
CCOc1ccc2noc3c2c1C(=O)c1ccccc1-3	none (no result: Bst PK mod, GBA mod)
COc1ccc(N(CC(O)CN2CCCCC2)S(=O)(=O)c2ccc(C)cc2)cc1 (stereo not given)	none (no result: GBA mod)
C[C@]12CCC3c4ccc(O)cc4CCC3[C@@H]1CCC2=O (stereo not given in full)	none (no result: Bst PK mod, GBA mod)
COc1ccc(-c2csc3c2[N+]2=CCC=C2C3=O)cc1	none (no result: Bst PK mod, GBA mod)
O=C(c1ccco1)N1CCC2(CCCN(Cc3ccccc3)C2)CC1	none (no result: Bst PK mod, GBA mod)
CCCN1C(=O)c2ccc(C(=O)Nc3nccs3)cc2C1=O	Luciferase inh 13µM
CCCCC/C=C\C[C@H](O)/C=C\c1cccc(C[C@H](O)CCCCO)n1	none (no result: Bst PK mod, GBA mod)
NC(=O)c1ccccc1N/C=C/C(=O)c1ccccc1	Bst PK mod 2.47, Luciferase inh 3.16µM
COc1ccc(OCC(=O)Nc2ccc3c(c2)nc(CCN2CCOCC2)n3C)cc1	Luciferase inh 25.1µM
COc1ccccc1-c1ccc2ncnc(NC3CC3)c2c1	none (no result: Bst PK mod, GBA mod)
COc1ccc(-c2nnc(SCC(=O)/C(C#N)=C(\C)N)o2)cc1	Luciferase inh 5.01µM (no result: Bst PK mod)
CCc1nnc(NC(=O)CCC(=O)N2CCN(Cc3ccccc3)CC2)s1	Luciferase inh 12.6µM (no result: Bst PK mod)
COc1cccc(Cn2c(=O)c(CCc3ccccc3)nc3cnc(N4CCNCC4)nc32)c1	none (no result: Bst PK mod, GBA mod)
Clc1ccc(Cn2ncc3c(N4CCCCC4)ncnc32)cc1	none (no result: GBA mod)
Cn1c(=O)c2c(nc(/C=C\c3cccc(Cl)c3)n2C)n(C)c1=O	none (no result: Bst PK mod, GBA mod)
Cc1cc2ccc(=O)oc2cc1OC[C@@H](O)C(C)(C)O	none (no result: Bst PK mod, GBA mod)
O=C(CCc1nc2ccccc2[nH]1)Nc1ccccc1	GBA mod inconclusive
CCc1nnc(NC(=O)CCC(=O)N2CCN(Cc3ccc(Cl)cc3)CC2)s1	none
O=C1c2ccccc2-c2onc3ccc(NCc4ccco4)c1c23	Bst PK mod 5.26 (no result: GBA mod)
CN1CCN(c2ncc3ncc(=O)n(C[C@H]4CCCO4)c3n2)CC1	none (no result: Bst PK mod, GBA mod)
COc1ccc(C(C(O)C(=O)c2c[nH]c3ccccc23)N2CCN(c3ccc(OC)cc3)CC2)cc1 (stereo not given)	none
CCc1ccc(CCC(=O)Nc2nnc(CC)s2)o1	GBA mod 11.5
CN1CC[C@@]2(CCCN(C(=O)c3cc(C(F)(F)F)cc(C(F)(F)F)c3)C2)C1	none (no result: Bst PK mod, GBA mod)
COc1ccc(-n2c(=O)c(-c3cccc(C#N)c3)nc3cnc(N4CCNCC4)nc32)cc1	none (no result: Bst PK mod, GBA mod)
COc1ccc2[nH]c3c(c2c1)CCn1c-3nc2ccccc2c1=O	Bst PK mod 0.196, Luciferase inh 0.631µM
CC(C)=CC(=O)Nc1ccccc1C(N)=O	none
CC(=O)OC[C@@H]1O[C@@H](O/N=C2/C[C@@H](O)[C@@H](O)[C@@H]3[C@@H]4C(=O)N(C5CCCCC5)C(=O)[C@H]4CC[C@@H]23)[C@H](OC(C)=O)[C@H](OC(C)=O)[C@@H]1OC(C)=O	none (no result: Bst PK mod, GBA mod)
COc1cc(-c2ccc(=O)[nH]n2)ccc1OC(F)F	none (no result: Bst PK mod, GBA mod)
Cc1ccc(-c2cccc(NC(=O)C3C(C(=O)O)[C@@H]4C=C[C@H]3C4)c2)o1 (stereo not given in full)	Bst PK mod 5.7
COc1ccccc1NC(=O)Cn1nnc(C(=O)Nc2ccccc2)c1N	none
c1ccc2nc(-c3nc4ccccc4[nH]3)ccc2c1	Bst PK mod 0.54, Luciferase inh 0.79µM
COCC(=O)/C=C1\Sc2ccccc2N1C	none
O=C(Nc1ccc(-c2nc3ccccc3[nH]2)cc1)C1CCCO1 (stereo not given)	Bst PK mod 3.18, Luciferase inh 2.51µM
Cc1noc(C)c1S(=O)(=O)Nc1ccc(C(=O)NC2CCCCCC2)cc1	GBA mod 5.8
Clc1ccc(-c2nnc(-c3ccccc3Cl)o2)cc1	Luciferase inh 12.6µM (no result: Bst PK mod, GBA mod)
Cc1ccc(-n2c(N)c(C(=O)N3CCOCC3)sc2=S)cc1	none
CC(C)(C)c1ccc(-c2nnc(SCC(=O)O)n2N)cc1	Luciferase inh 15.8µM (no result: Bst PK mod)
O=c1c(-c2ccccc2)n[nH]c2ccccc12	Luciferase inh 12.6µM
Cc1c(CCC(=O)O)c(=O)oc2cc(O)ccc12	none (no result: Bst PK mod, GBA mod)
Cc1cnc(CNc2ncncc2-c2ccccc2CN(C)C)cn1	none (no result: Bst PK mod, GBA mod)
N=C1C(c2ccc(Br)cc2)=C(O)C2CCc3ccccc3N12 (stereo not given)	Bst PK mod 3
COc1ccc(C(=O)N2CCC3(CCCN(c4ccccc4)C3)CC2)cc1	none (no result: Bst PK mod, GBA mod)
O=C(Cc1ccccc1)Nc1nc2ccc(Cl)cc2c2nc(-c3ccco3)nn12	none (no result: Bst PK mod, GBA mod)
CC(C)CO/N=C1/C[C@@H](O)[C@@H](O)[C@@H]2[C@@H]3C(=O)N([C@@H](C)c4ccccc4)C(=O)[C@H]3CC[C@H]12	none (no result: Bst PK mod, GBA mod)
COC(=O)c1cc(-c2ccc(OC)c(OC)c2)n[nH]1	none (no result: Bst PK mod)
O=C(NC1=NCCS1)c1ccc(OCC2CCCO2)cc1 (stereo not given)	GBA mod inconclusive, Luciferase inh 25.1µM (no result: Bst PK mod)
CC(=O)c1cccc(NC(=O)Nc2cccnc2)c1	none (no result: GBA mod)
Cc1cc(NCCCN2CCOCC2)n2nc(C)c(-c3ccccc3)c2n1	none (no result: GBA mod)
COCCN1C(=O)c2ccc(C(=O)Nc3nccs3)cc2C1=O	none (no result: Bst PK mod)
O=C(NCCCN1CCCCCC1)[C@@H](c1ccccc1)C1CCCCC1	none (no result: Bst PK mod, GBA mod)
